A selection: hits, their analogues and other compounds. The true share with any hit is near 3.5%.
GPR151 activ: activates the human receptor GPR151; 1% of 650,000 active; activation, % at 11.2 µM; PathHunter beta-arrestin GPR151 cells, luminescence; Q8TDV0; in the data active means activation above about 4.9%;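 further: 0% = median of compound wells and 100% = cells with positive control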
FBW7 act: activators of human E3 ligase FBW7. Q969H0. AlphaScreen FBW7–phospho-cyclin E peptide binding, activator screen. normalized activity (activation), % at 26.1 µM. 0.13% of 650,000 active; in the data active means normalized activity above about 1.9%;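 further: purified mutant Fbw7 with reduced substrate affinity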
Target sequence (Q969H0 whole entry, looked up): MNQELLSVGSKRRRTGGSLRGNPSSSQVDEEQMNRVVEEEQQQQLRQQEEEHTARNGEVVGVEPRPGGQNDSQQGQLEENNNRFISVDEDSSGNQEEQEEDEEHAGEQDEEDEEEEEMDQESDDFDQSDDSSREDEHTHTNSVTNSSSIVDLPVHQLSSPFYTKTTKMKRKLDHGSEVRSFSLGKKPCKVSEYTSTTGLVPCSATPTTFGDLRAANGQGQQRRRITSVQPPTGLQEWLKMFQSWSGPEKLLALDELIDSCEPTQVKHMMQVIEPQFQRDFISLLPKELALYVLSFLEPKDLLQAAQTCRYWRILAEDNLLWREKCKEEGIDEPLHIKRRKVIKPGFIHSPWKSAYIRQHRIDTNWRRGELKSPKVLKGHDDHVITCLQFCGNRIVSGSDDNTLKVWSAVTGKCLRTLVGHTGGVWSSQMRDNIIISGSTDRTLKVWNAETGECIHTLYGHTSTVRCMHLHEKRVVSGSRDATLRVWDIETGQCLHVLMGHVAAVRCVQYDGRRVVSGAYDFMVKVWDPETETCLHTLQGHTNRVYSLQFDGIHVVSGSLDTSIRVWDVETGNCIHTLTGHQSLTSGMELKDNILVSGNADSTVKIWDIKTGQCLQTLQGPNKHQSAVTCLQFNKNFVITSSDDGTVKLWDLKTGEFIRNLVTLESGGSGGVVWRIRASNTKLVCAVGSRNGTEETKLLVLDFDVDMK
MITF primary: blocks human microphthalmia-associated transcription factor; AlphaScreen MITF homodimerization, bead proximity signal; inhibition, % at 2.6 µM; 0.91% of 650,000 active; AID 1259374; in the data active means inhibition above about 50%;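 further: 0% = vehicle wells with protein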
TEAD-YAP inh: TEAD-YAP interaction inhibition | HEK-TIYL cells, TEAD-Gal4/YAP UAS-luciferase luminescence | inhibition, % at 9.12 µM | 1.4% of 640,000 active; in the data active means inhibition above about 32%;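 further: 0% = median of test compound wells and 100% = reference inhibitor wells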
GPR151 confirm: confirmation of human GPR151 activators | shares compounds with GPR151 activ | GPR151 PathHunter beta-arrestin cells, luminescence, 90 min; % of EA-reagent control over plate median | activation, % at 11.2 µM | 6,700 tested, under 10 active;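 active means mean percent activation across replicates above the confirmation screen cutoff of 4.91%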
GPR119 counter: activates human GPR119 in a GPR151 counter-screen; activation, % at 11.2 µM; 0.3% of 6,700 active; shares compounds with GPR151 activ; GPR119 PathHunter beta-arrestin cells, luminescence, 90 min; 0 = compound-well median, 100 = enzyme-acceptor control;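 active means mean percent activation in the counterscreen above 29.09%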;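 further: counterscreen on off-target GPR119 to flag nonselective hits from the GPR151 activator screen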
The depositor's hits bear a star; . = no result given; ! = a repeat was not active.

SMILES	GPR151 activ	FBW7 act	MITF primary	TEAD-YAP inh	GPR151 confirm	GPR119 counter
CNS(=O)(=O)c1cccc(C(=O)OCC(=O)C(C)(C)C)c1	7.1*	0	-2	-3	0	8
Cc1ccc(NC(=S)N(Cc2ccccc2)Cc2ccc(C)o2)cc1	-1	0	-2	-11	.	.
Cc1cc(Cl)ccc1OCC(=O)Nc1ncccn1	1	0	6	-19	.	.
CC1=CC(C)(C)N2C(=O)C3(C(C#N)=C(N)OC4=C3C(=O)CC(C)(C)C4)c3c(C)c(C)cc1c32 (stereo not drawn)	9.5*	0	4	-4	1	3
Cc1nc2cc(-c3cccc(F)c3)nn2c(NCCN)c1C	5.2*	0	-2	-62	0	-5
COc1cccc(/C=N/Nc2ccc([N+](=O)[O-])cc2)c1O	-2	1	10	-49	.	.
Fc1ccc(Cn2nnnc2C(c2ccncc2)N2CCN3CCCC3C2)cc1 (stereo not drawn)	1	0	-1	0	.	.
COc1cccc(C(=O)OCc2cccc([N+](=O)[O-])c2)c1	6.9*	1	10	-8	1	-2
C/C(=N\Nc1ccc(C(F)(F)F)cn1)c1ccncc1	6.4*	0	-5	-28	0	-8
COc1ccc2nc(C3CCN(Cc4cccc5cccnc45)CC3)[nH]c2c1	2	0	8	0	.	.
O=C(NCCC1CCCCN1S(=O)(=O)c1ccccc1)Nc1ccc(Cl)cc1 (stereo not drawn)	8.1*	0	8	6	-1	-11
Cc1cnc(N2CCOCC2)nc1Nc1ccc(Oc2ccccc2)cc1	6.6*	0	-3	-17	-1	-1
COc1ccc(NC(=O)C2CC(=O)NC(=Nc3ccc(C)c(C)c3)S2)cc1 (stereo not drawn)	-1	0	0	5	.	.
CCCN1C(=O)/C(=C2\SC(=S)N(CCOC)C2=O)c2ccccc21	5.6*	0	11	8	1	-4
CC1(C)Cc2c(sc(NC(=O)c3ccccc3F)c2C(N)=O)C(C)(C)N1	6.3*	0	3	5	0	2
CCOc1ccccc1N1CCN(S(=O)(=O)c2ccccc2[N+](=O)[O-])CC1	5.7*	0	-4	0	-1	-5
CCOC(=O)c1c(-c2ccccc2)oc2ccc(NS(=O)(=O)c3ccccc3)cc12	0	0	-5	0	.	.
Cc1ccc(Nc2nc(CSc3nnnn3-c3ccccc3)cs2)cc1	1	0	12	-2	.	.
Cc1ccc(-c2ccc(=O)n(CC(=O)NC3CCCCC3)n2)cc1	0	0	-3	6	.	.
CCOc1ccc(-n2cc(C(=O)NCCc3ccc(OC)c(OC)c3)c3cc(OC)c(OC)cc3c2=O)cc1	0	0	14	6	.	.
Cc1ccc(S(=O)(=O)N2C(=O)CCC2C(=O)O/N=C(\N)c2cccnc2)cc1 (stereo not drawn)	5.2*	0	3	2	1	7
CCOC(=O)c1cnn(-c2ccc(Cl)nn2)c1/N=C/N(C)C	0	0	-4	1	.	.
COC(=O)c1ccccc1C(=O)c1cccc2ccccc12	10*	0	-3	1	0	-4
CS(=O)(=O)N(CC(=O)N1CCC(C(N)=O)CC1)c1ccc(Oc2ccccc2)cc1	5.0*	0	-2	-8	-1	-6
NC(=O)c1ccc(-c2cccc(C(=O)Nc3ccc(N4CCOCC4)cc3)n2)cc1	-1	0	-4	-3	.	.
SMILES	GPR151 activ	FBW7 act	MITF primary	TEAD-YAP inh	GPR151 confirm	GPR119 counter
O=C(NCCN1C(=O)C2C3C=CC(C3)C2C1=O)Nc1nncs1 (stereo not drawn)	-2	0	-16	0	.	.
O=C(CN(Cc1ccccc1)S(=O)(=O)c1cc(Cl)ccc1Cl)NC1CC1	-1	0	5	6	.	.
Cc1ccccc1C1CC(=O)Nc2cc3c(cc21)OCO3 (stereo not drawn)	6.0*	0	11	6	0	6
N#C/C(=C\c1ccc(/C=C(\C#N)c2nn(CCO)c(N)c2C#N)cc1)c1nn(CCO)c(N)c1C#N	1	0	15	-1	.	.
CCc1ccc(OC)c(S(=O)(=O)NCc2ccccc2)c1	0	0	10	-3	.	.
Cc1nc(-c2c(C(F)(F)F)oc3c(C)c(C)ccc3c2=O)cs1	-1	0	-5	-11	.	.
O=C(Nc1cc(C(F)(F)F)ccc1F)C1CCCC1	13*	0	-3	-9	1	7
COc1ccc(C)cc1N1CCn2c1nc1c2c(=O)n(CCc2ccccc2)c(=O)n1C	0	0	7	-1	.	.
O=S(=O)(c1ccc2oc(-c3ccc(Cl)cc3)nc2c1)c1ccc2oc(-c3ccc(Cl)cc3)nc2c1	5.7*	0	11	4	1	-1
O=C(CSc1nc2c(c(=O)[nH]1)CN(Cc1ccccc1)CC2)N1CCN(c2ccc(F)cc2)CC1	-1	0	-15	0	.	.
O=C1c2cc3ccccc3cc2C(=O)N1Cc1ccco1	5.8*	0	17	9	0	-8
Cc1ccc(N2C(=O)CC(Nc3ccc(F)cc3)C2=O)c(Br)c1 (stereo not drawn)	15*	0	-19	8	0	0
CCCOc1ccccc1C1C2=C(CC(c3ccc(OC)cc3)CC2=O)Nc2ccccc2N1C(=O)CC (stereo not drawn)	1	0	9	4	.	.
CCOC(=O)C(CC(C)C)N(Cc1ccc(Cl)cc1)S(=O)(=O)c1ccc(Br)cc1 (stereo not drawn)	-1	0	0	11	.	.
CC(C)C[C@H]1NC(=O)[C@@H]2C[C@H](NCc3cnn(-c4ccccc4F)c3)CN2C1=O	0	0	-6	-6	.	.
CCOc1ccc(-n2c(SCC(=O)Nc3ccc(CC)cc3)nc3n[nH]c(C)c3c2=N)cc1	5.3*	0	4	13	2	9
Cc1ccc(-c2nnn(CC(=O)Nc3cnc4ccccc4c3)n2)o1	0	1	15	0	.	.
CCOC(=O)Cc1c(C)nc2c(-c3ccccc3)c[nH]n2c1=O	7.5*	0	4	8	-1	-9
CCNC(=O)C(=O)NCC1CCCN1S(=O)(=O)c1ccccc1 (stereo not drawn)	7.2*	0	23	0	-1	1
CC1CC(C)CN(C(=O)CN2C(=O)NC(Cc3ccccc3)(Cc3ccccc3)C2=O)C1 (stereo not drawn)	5.0*	0	2	9	0	13
Cc1ccc(NC(=O)c2cccc(NC(=O)c3ccco3)c2)cc1Cl	-1	0	10	-22	.	.
Clc1ccccc1C(c1ccccc1)(c1ccccc1)n1ccnc1	6.9*!	0	-14	0	2	-12
CC1(C(=O)NC2CCCCCC2)CN(S(C)(=O)=O)CC(=O)N1c1ccc(Cl)cc1 (stereo not drawn)	7.7*	0	0	-3	-1	-12
Cc1cc(C)n(C(=O)c2cc(-c3ccc(OC(C)C)cc3)nc3ccccc23)n1	0	1	8	-12	.	.

Source: PubChem BioAssay
